Rows were chosen to be rich in hits. Some 5.7% of all compounds tested hit in one or more screens of this group.
TGFb SMAD3 inh = qHTS for Inhibitors of TGF-b; HepG2 CAGA-GFP TGF-b/SMAD3 reporter, GFP fluorescence, 18 h; TGF-beta stimulated, 500 pg/mL final; Potency, µM (titrated, usually from 46.1 µM), for inactives: at the top dose activity, negative = inhibition, actives largely listed as inhibitors; 410,000 tested, 1.2% active; AID 588855, 2011; also: potency is read from the fitted curve at half-maximal effect; % is scaled to controls: 0 for no effect and ±100 for the full control effect; nearly all actives have a fitted effect of over 65% in size
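HEPG2 CAGA-GFP, 1000 cells/well; 2 h settle, 37 C; cpd via pin tool; TGF-b 500 pg/mL final; 18 h, 37 C; GFP imaging ex488/em500-530; %Activity normalised to -TGF-b and +DMSO controls; CRC fit, curve class.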
ATXN2 expr inh = Primary qHTS for Inhibitors of ATXN expression | HEK-293 ATXN2-luciferase reporter, luminescence, 24 h | Potency, µM (top dose mostly 57 µM), without a hit: top-dose activity change, negative = inhibition, usual class: inhibitors | 360,000 tested, 0.72% active; also: potency is read from the fitted curve at half-maximal effect; % is scaled to controls: 0 for no effect and ±100 for the full control effect; nearly all actives have a fitted effect of over 55% in size
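qHTS (up to 57 uM final) was run with 24 h compound exposure of reporter cells at 37 °C. Each well was multiplexed: SteadyGlo luminescence measured ATXN2-luciferase expression after a fluorogenic Gly-Phe-AFC viability readout (25 uM final).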
ATXN viability = Viability Counterscreen for Primary qHTS for Inhibitors of ATXN expression; S2 cells (HEK-293 line with an ATXN2-luciferase reporter) viability, CellTiter-Fluor protease fluorescence, 24 h; Potency, µM (doses to about 56.7 µM), most hits filed as cytotoxic; 400,000 tested, 0.49% active; AID 651635, 2014; also: potency is read from the fitted curve at half-maximal effect; nearly all actives have a fitted effect of over 40% in size
IL-1B inflam inh = qHTS for Inhibitors of Inflammasome Signaling: IL-1-beta AlphaLISA Primary Screen | THP-1 LPS/ATP IL-1B secretion, AlphaLISA, 16 h; hits give low values | activity change, % at 57.5 µM | 360,000 tested, 4.7% active; in the data active = activity change below about -50%; inconclusive = mostly about -30% to -49%; also: % is scaled to controls: 0 for no effect and ±100 for the full control effect
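THP-1 cells pretreated 1 hr with compounds (up to 57.5 uM final), then stimulated with LPS (250 ng/mL final) plus ATP (1.25 mM final); secreted IL-1B measured by AlphaLISA after 16 hr, decreased signal indicating inhibition.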
HepG2 viability = qHTS for Inhibitors of TGF-b: Cytotox Counterscreen. 410,000 tested, 0.76% active. Potency, µM (doses to about 46.1 µM), for inactives: top-dose activity change, negative = cytotoxicity, actives largely listed as cytotoxic. HepG2 CAGA-GFP viability, ATP luminescence, 18 h. AID 588856, 2011; also: potency is read from the fitted curve at half-maximal effect
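HepG2 CAGA-GFP cells (1000/well, DMEM with 1% FBS) received compound, then TGF-beta at 500 pg/mL final, and were incubated 18 hours at 37 degrees C. Viability was read by CellTiter-Glo luminescence. Media-only wells were set as complete cell-killing and DMSO as no toxicity.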
* hit, by the source's call; i = inactive; ? = inconclusive; . = no result shown. Unless noted, calls follow the shape of the dose curve; as a rule, active = well fitted curve in the direction sought with a large enough effect; inconclusive = small, poorly fitted or top-dose-only effect, or another doubt; inactive = no such curve, though single readings can be large; an effect the other way counts as inactive or inconclusive.

SMILES | TGFb SMAD3 inh | ATXN2 expr inh | ATXN viability | IL-1B inflam inh | HepG2 viability
CCCCN1C(=N)N([C@@H](C)CN2CCC[C@H]2CN2C(N)=NC[C@@H]2Cc2ccccc2)C[C@H]1[C@H](C)CC | -25% | 7% | i | -17 | -5%
Cc1c(C(=O)N2CCC(Cc3ccccc3)CC2)sc2ncnc(NCc3ccccn3)c12 | . | . | i | . | .
CCOC(=O)c1c(C)n(-c2ccccc2)c2ccc(OCCN(C)C)cc12 | 0% | -9% | i | -80* | -27%
N#Cc1nc(-c2cccc3ccccc23)oc1NCCN1CCCCC1 | 0% | -14% | i | ? | 22µM*
Cc1ccc(NC(=S)Nc2ccc(OC(F)F)c(Cl)c2)cc1F | ? | -7% | i | -95* | -38%
CC(=O)C1CCC2C3CC(C)=C4CC(O)CCC4(C)C3CCC12C (stereo not drawn) | -1% | -10% | i | -99* | -10%
Cc1c(C(=O)N2CCOc3ccccc3C2)sc2ncnc(NCCCN3CCOCC3)c12 | . | . | i | . | .
Cc1ccc(C)c(NC(=O)N2CCN(C(=O)c3nsc4ccccc34)CC2)c1 | -17% | . | . | . | 9%
Cc1cc(Br)ccc1SCC(=O)OC/C(O)=C(\C#N)c1nc2ccccc2[nH]1 | -30% | . | . | 0 | -27%
O=C(COc1ccc2cc(Br)ccc2c1Br)N1CCOCC1 | 0% | -9% | i | -77* | -18%
O=C1CCCCC1C(Nc1ccc(Br)cc1)c1ccccc1 (stereo not drawn) | -4% | -12% | ? | -72* | -13%
COc1ccc(CCNC(=O)c2ccc(Cl)cc2)cc1OC | 2% | -14% | i | -19 | -24%
COc1ccc(/C=C/c2cnc3ccccc3n2)cc1OC | -4% | . | . | . | -35%
COCCCNC(=O)c1ccc(Cn2c(=O)c3ccccc3n(CC(=O)Nc3c(C)cccc3C)c2=O)cc1 | -25% | -4% | i | . | -13%
COc1ccc(C(=O)Cn2c(=O)n3nc(CCn4nc(C)cc4C)nc3c3cc(OC)c(OC)cc32)cc1 | -12% | . | . | . | -17%
Cc1ccc(NC(=O)CCc2nnc3ccc(N4CCC(C)CC4)nn23)nc1 | 0% | ? | i | -53* | 0%
NC(=O)c1nsc(C(=O)N(c2cccc(F)c2)C(C(=O)NCC2CCCO2)c2c[nH]c3ccccc23)c1N (stereo not drawn) | -13% | 5% | i | -68* | 0%
CCN(CC)CCCNc1ccc2ncn3c4ccc(O)cc4c(=O)c1c23 | 16% | ? | ? | -93* | -29%
COC(=O)/C(=C1/Oc2cc(C)oc(=O)c2S1)C(F)(F)F | 5.6µM* | ? | . | -102* | -30%

Screening results: PubChem, National Center for Advancing Translational Sciences (NCATS)
